# Experimental data as given in ChEMBL document CHEMBL3988442, “University of Dundee, Small-Polar-MMV Screening Library” (2021).
# Hit rate of the full screen: of about 48,000 compounds, about 13,000 (27%) showed an effect of 50% or more. The list shows a part of the results.
# Test system: Wolbachia pipientis
# Assay: Anti-Wolbachia Cell-Based Screen
# Format: functional
# Parameters: scale not given: in the data most compounds retested in dose-response had high values
# Conditions: 5 µM
row,SMILES,Percent Effect [%]
1,Cc1noc(C(C)C)c1C(=O)NCCN1CCOCC1,72.1
2,CC(C)=CCN1C[C@H]2CC[C@@H]1CN(C(=O)c1ccc3c(c1)OCO3)C2,36
3,Cc1ccc(-c2nc(CC(=O)N3CCCC(NC(=O)C(C)C)C3)cs2)o1 (stereo not given),6.035
4,CN(C)C(=O)c1cc(-c2ccncc2)[nH]n1,116.7
5,CCN1C(=O)CCCC12CCCN(C(=O)c1ccoc1)C2 (stereo not given),-0.6496
6,NC(=O)c1cc2c(nc1-c1ccc3c(c1)OCCO3)CCC2,-8.871
7,Cn1ccnc1C1c2nc[nH]c2CCN1Cc1cccnc1 (stereo not given),3.917
8,CC(C)NC[C@H]1COCc2nc3cccnc3n21,-0.2965
9,COCc1cc(N(C)Cc2ncnn2C)nc(C(C)(C)C)n1,-13.36
10,O=S(=O)(c1cccs1)N1CCC(c2nc(-c3cccs3)no2)CC1,1.77
11,CC(C)Cc1noc(CN(C)c2ncccn2)n1,119.3
12,CCS(=O)(=O)N1CCCC2(CCCN2Cc2cccc(Cl)c2)C1.O=C(O)C(F)(F)F (stereo not given),-14.69
13,COc1ccc(CNC(=O)Nc2ccc(=O)n(C)c2)cc1,-2.437
14,CN(C)C(CNC(=O)N(Cc1ccco1)C1CC1)c1cccs1 (stereo not given),11.82
15,O=C(Cc1c[nH]c(=O)[nH]c1=O)N1CCC2(CCC(=O)N(C3CC3)C2)CC1,10.83
16,Cc1nnc([C@]23COC[C@H]2CN(Cc2cnn(C)c2)C3)o1.O=C(O)C(F)(F)F,-19.13
17,O=c1n(CC2COCCO2)nc(CC2CCNCC2)n1-c1ccccc1 (stereo not given),28.69
18,CC(=O)Nc1ccc(CN2CCc3[nH]cnc3C2c2nccn2C)cc1 (stereo not given),16.2
19,Cc1ccc(-c2ncc(C(=O)N3CCC[C@H](N)C3)c(O)n2)cc1,4.793
20,CCN(CCNC(=O)C1CCN(C(C)=O)CC1)c1ccccc1C,-4.01
21,COc1cccc(C(=O)N(C)Cc2ncc(C)c(OC)c2C)c1OC,-3.642
22,CCCc1nc(C)c(CNc2nc(C)nc3onc(C)c23)s1,18.49
23,CC(C)c1cc(NCC2(N(C)C)CCCC2)ncn1,-5.055
24,CCN(CC)CC1CN(CCc2ccccc2)Cc2nccn2C1.O=C(O)C(F)(F)F.O=C(O)C(F)(F)F (stereo not given),77.99

row,SMILES,Percent Effect [%]
1,CCC(C(=O)NCCc1ccn(-c2ccccc2)n1)N1CCCC1=O (stereo not given),2.511
2,Cc1ccc2c(c1)C(NCc1ccccn1)CC2 (stereo not given),6.59
3,CC(C)(C)OC(=O)NC(C)(C)c1noc(Cn2ccnc2)n1,11.22
4,C[S+]([O-])c1nncn1CC(=O)c1cccc(Br)c1 (stereo not given),-3.709
5,CCCn1ncc(C(=O)N2CCN(C3Cc4ccccc4C3)CC2)c1C,1.653
6,CS(=O)(=O)N1CC2(CCN(Cc3ccccn3)C2)Cc2ccccc21 (stereo not given),111
7,Cc1ccc(-c2cnn(CC(=O)NC(C)C)c2)cc1,96.48
8,O=C(c1ccc(C2CCCN2C(=O)c2ccoc2)s1)N1CCOCC1 (stereo not given),-19.01
9,COCc1nc(CNC2CCN(C(C)C)CC2)no1,-1.626
10,CCOc1ccc2nc(CN3CCC(CN)C3)ccc2c1 (stereo not given),6.34
11,COCCN1CCCC2(CCN(c3cccc(C(F)(F)F)n3)C2)C1=O (stereo not given),-1.331
12,Cc1nn(C)c(C)c1CC(C)NC(=O)NCc1ccoc1C (stereo not given),-1.757
13,CCC(NC(=O)CS(=O)(=O)C1CCCC1)c1cc(F)ccc1F (stereo not given),-16.07
14,Cc1ccc(N2CC[C@H]3OCC[C@@]3(C(=O)N3CCCC3)C2)nn1,99.3
15,Cc1cc(N(C)C)cc(C2CCN(S(=O)(=O)c3cccs3)C2)n1 (stereo not given),93.47
16,CC(=O)N1CCC(n2nccc2-c2cnc(NCCO)nc2)CC1,90.32
17,Cc1ccc(CN2C[C@H]3C(=O)N(CC4CC4)C[C@@]3(C(=O)O)C2)c(F)c1F,26.68
18,CN(C)Cc1nn(C)c2c1CCN(S(=O)(=O)c1cccs1)C2,12.48
19,Cc1nnc(N2C[C@@H](OCC3CCCC3)[C@H]3OCCC[C@H]32)s1.O=C(O)C(F)(F)F,-7.489
20,COc1cccc(S(=O)(=O)Cc2noc(CC(C)C)n2)c1,-0.9778
21,C[C@@H]1CN(c2ccc(Cl)cn2)CC[C@@]1(O)C1CCOCC1,111.4
22,Cc1c(CNCC(C)Oc2cccnc2)c2ccccc2n1CC(N)=O (stereo not given),60.46
23,COCCCN1CC2(CCN(C(=O)Cc3csc(C)n3)CC2)CC1=O,-10.63
24,COc1cccc([C@H]2CN(CCCS(=O)(=O)N(C)C)C[C@@H]2N)c1,-12.77

row,SMILES,Percent Effect [%]
1,CN(C)C(=O)Cc1ccc(NC(=O)NC2CCCCC2)cc1,10.45
2,Cc1noc(C)c1CSCc1csc(CS(C)(=O)=O)n1,94.77
3,O=C(CN1CCCC1Cn1cncn1)NCCOc1cccc(F)c1 (stereo not given),0.2795
4,CNS(=O)(=O)c1cccc(CNc2cc(C(F)(F)F)ccn2)c1,-5.444
5,Cc1ocnc1C(=O)N1CCC(c2nccn2Cc2ccncc2)CC1,10.72
6,Cc1cc(CN2C[C@@H](N3CCN(C)CC3)[C@H]3OCCC[C@H]32)oc1C.O=C(O)C(F)(F)F.O=C(O)C(F)(F)F.O=C(O)C(F)(F)F,8.988
7,O=C(CSCc1ccncc1)NCc1csc(Br)c1,146.4
8,O=C(CCS(=O)(=O)c1ccccc1)NC1CCOC2(CCOCC2)C1 (stereo not given),92.28
9,O=C(c1ccc2c(c1)CCC2)N1CCn2ncnc2C1,98.73
10,O=c1cc(Cn2cncn2)nc2n1CCCN(Cc1ccco1)C2,-4.032
11,Cc1nc(C)c(CC(=O)NCc2ccccc2F)s1,8.727
12,CC(=O)Nc1ccc2nc(CN(C)Cc3snnc3C)ccc2c1,89.45
13,CN(CCCc1cc(-c2cccc(F)c2)n[nH]1)C(=O)Cn1cncn1,-5.082
14,COc1cc(F)ccc1-c1nc2c([nH]1)c(C1CC1)nn2C,1.853
15,Cc1nsc(NC(=O)N2CCCCC2CCO)n1 (stereo not given),17.59
16,NC(=O)C(Nc1cccc(CO)c1)c1ccc(Br)cc1 (stereo not given),-1.327
17,CN(C(=O)c1cccc(OCC(F)F)n1)c1ccc2c(c1)CCO2,3.505
18,Cc1nc(Nc2ncccn2)cc(C2CCCN2C2CCOCC2)n1 (stereo not given),-10.06
19,c1cnc(Nc2cncc(C3CCCN(c4cnccn4)C3)n2)nc1 (stereo not given),136.5
20,O=C1COc2ccc(S(=O)(=O)NCC3CCCO3)c3c2N1CCC3 (stereo not given),-4.147
21,Cc1cccc(C2CCCN(C(=O)C3CCN(CC(N)=O)CC3)C2)c1 (stereo not given),-11.42
22,CC1CCCN(S(=O)(=O)NCCCn2ccc3ccccc32)C1 (stereo not given),-2.865
